# The campaign covered roughly 69,000 compounds. About 1,000 (1.4%) showed an effect of 50% or more. The list comes from a sample in which strong results are over-represented; it also holds similar structures and randomly drawn compounds.
# System: Leishmania donovani
# Assay: Leishmania intramacrophage assay
# Format: functional, organism-based
# Design: scale not given: in the data most compounds retested in dose-response had high values
compound,measurement,setting,value
Cc1nc(NC(=O)C(C)N(C)Cc2ccc3c(c2)OCO3)sc1C (stereo not drawn),Percent Effect,"30.3 µM, […]",11.52%
Cc1nc(NC(=O)C(C)N(C)Cc2cccc(C#N)c2)sc1C (stereo not drawn),Percent Effect,"30.3 µM, […]",-18.76%
COc1cccc(CN(C)C(C)C(=O)Nc2nc(C)c(C)s2)c1 (stereo not drawn),Percent Effect,"30.3 µM, […]",51.15%
CCN(CC)C1CCN(C(=O)NCc2cccc(-n3ccnc3)c2)C1 (stereo not drawn),Percent Effect,"30.3 µM, […]",23.85%
Cl.O=C(O)C1(Cc2cccc(-c3cccs3)c2)CCCNC1 (stereo not drawn),Percent Effect,"30.3 µM, […]",29.13%
Cl.O=C(N1CCCC1)C1(Cc2ccc(-c3cccs3)cc2)CCNC1 (stereo not drawn),Percent Effect,"30.3 µM, […]",86.38%
Cl.O=C(O)C1(Cc2ccc(-c3cccs3)cc2)CCNC1 (stereo not drawn),Percent Effect,"30.3 µM, […]",44.48%
O=C(NCc1cc[nH]n1)NCC(O)c1ccc(F)cc1F (stereo not drawn),Percent Effect,"30 µM, 30.03 µM",9.759%
O=C(c1cnccn1)N1CCCC(C2=Nc3ccccc3S(=O)(=O)N2)C1 (stereo not drawn),Percent Effect,"30.3 µM, […]",-20.53%
O=C1CCC(=O)N1c1nn(Cc2cccc(F)c2)cc1Cl,Percent Effect,"30.3 µM, […]",-1.051%
CC(C)CN1CC(C(=O)NCCNc2ncccn2)CC1=O (stereo not drawn),Percent Effect,"30.3 µM, […]",7.647%
COCC(=O)N1CCCn2c(CN3CCCCC3)nnc2C1.O=C(O)C(F)(F)F,Percent Effect,"30 µM, 30.03 µM",-9.377%
COCC(=O)N1CCCn2c(CN3CCCC3=O)nnc2C1,Percent Effect,"30.3 µM, […]",51.47%
COCC(=O)N1CCCn2c(CN3CCCC3)nnc2C1,Percent Effect,"30.3 µM, […]",44.76%
CCOc1ccc(C(=O)NS(=O)(=O)c2cncc(Br)c2)cc1OC,Percent Effect,"30 µM, 30.03 µM",20.52%
CCCN(CCOC)c1nc(C)nc2sccc12,Percent Effect,"30.3 µM, […]",19.01%
CCOCCN(CCOCC)c1nc(C)nc2sccc12,Percent Effect,"30.3 µM, […]",93.26%
COCCN(Cc1sccc1C)c1nc(C)nc2sccc12,Percent Effect,"30.3 µM, […]",13.95%
Cc1nnc(SCCNC(=O)Cn2cnc3ccccc3c2=O)s1,Percent Effect,"30.3 µM, […]",15.09%
COc1cc(N2CCC3(CCN(Cc4csc(C)n4)C3)CC2)ncn1.O=C(O)C(F)(F)F,Percent Effect,"30.3 µM, […]",30.69%
Cc1cnc(N2CCC3(CCN(Cc4csc(C)n4)C3=O)C2)nc1.O=C(O)C(F)(F)F (stereo not drawn),Percent Effect,"30.3 µM, […]",19.08%
COc1cc(N2CCC3(CCN(Cc4csc(C)n4)C3=O)C2)ncn1.O=C(O)C(F)(F)F (stereo not drawn),Percent Effect,"30.3 µM, […]",55.45%
COCCCn1c(CN2CCSCC2)cnc1S(=O)(=O)C1CCCC1,Percent Effect,"30.3 µM, […]",17.55%
CCc1nc2n(n1)CC(NCC(=O)Nc1ccc(Cl)cn1)CC2 (stereo not drawn),Percent Effect,"30 µM, 30.03 µM",11.34%
CC(CNS(N)(=O)=O)Oc1cccc(Cl)c1 (stereo not drawn),Percent Effect,"30.3 µM, […]",5.132%
Cc1ccc(Oc2c(F)cccc2OC[C@@H](N)CC(C)C)cc1,Percent Effect,"30.3 µM, […]",95.01%
CNCc1cc(F)ccc1Oc1ccc(Cl)cc1,Percent Effect,"30.3 µM, […]",-3.595%
CC(C)C[C@H](N)COc1cccc(F)c1Oc1cccc(Cl)c1,Percent Effect,"30.3 µM, […]",98.08%
NCc1ccc(Oc2cccc(Cl)c2Cl)cc1,Percent Effect,"30.3 µM, […]",17.28%
COc1ccccc1C(N)CC(C)C (stereo not drawn),Percent Effect,"30.3 µM, […]",3.977%
CC(C)C[C@H](N)COc1cccc(F)c1Oc1ccc(Cl)cc1,Percent Effect,"30.3 µM, […]",96.61%
CC(CNS(C)(=O)=O)Oc1cccc(Cl)c1 (stereo not drawn),Percent Effect,"30.3 µM, […]",6.182%
CC(C)COc1ccccc1C(N)CC(C)C (stereo not drawn),Percent Effect,"30.3 µM, […]",23.51%
CCCOc1ccccc1C(N)CC(C)C (stereo not drawn),Percent Effect,"30.3 µM, […]",24.69%
CCOc1ccccc1C(N)CC(C)C (stereo not drawn),Percent Effect,"30.3 µM, […]",19.23%
CC(C)C[C@H](N)COc1cccc(F)c1Oc1ccccc1,Percent Effect,"30.3 µM, […]",56.67%
CCn1c(NCc2ccco2)nc2c(C)nn(C)c2c1=O,Percent Effect,"30 µM, 30.03 µM",16.24%
Cc1cc(CN2CCN(C(C)C)C(CCO)C2)[nH]n1 (stereo not drawn),Percent Effect,"30.3 µM, […]",0.4197%
c1ccc(Cc2nnc([C@H]3CCN(C4CCCCC4)C3)o2)cc1,Percent Effect,"30.3 µM, […]",11.62%
COc1ccccc1-n1nc(CC(C)C)nc1CSc1nnc(N)s1,Percent Effect,"30.3 µM, […]",13.73%
CN(C)C(=O)COC[C@]12COC[C@H]1CN(C1CCCC1)C2.O=C(O)C(F)(F)F,Percent Effect,"30.3 µM, […]",40.35%
CC(C)(C)NC(=O)CN1CCNCC1.Cl.Cl,Percent Effect,"30.3 µM, […]",11.16%
O=C(O)C(F)(F)F.O=C1CC2(CCN(CC3CC3)C2)CN1c1ccc2c(c1)OCO2 (stereo not drawn),Percent Effect,"30 µM, 30.03 µM",25.29%
Cc1c(C(C)N)cnn1-c1cccc2ccccc12 (stereo not drawn),Percent Effect,"30.3 µM, […]",22.69%
Cc1ccc(-c2noc(CCC(=O)NC(C)Cn3cccn3)n2)cc1 (stereo not drawn),Percent Effect,"30.3 µM, […]",22.16%
CCCc1ccc(S(=O)(=O)Nc2ccc(=O)n(C)c2)cc1,Percent Effect,30 µM,20.55%
Cn1cc(NS(=O)(=O)c2ccc(C(F)(F)F)cc2)ccc1=O,Percent Effect,30 µM,-2.5%
Cc1ccc(S(=O)(=O)Nc2ccc(=O)n(C)c2)cc1,Percent Effect,"30 µM, 30.03 µM",54.33%
CCN1CC2(CC1=O)CN(Cc1ccoc1)CCN(C(=O)C(C)C)C2 (stereo not drawn),Percent Effect,"30.3 µM, […]",8.034%
O=C(c1ccc(Br)o1)N1CCN(Cc2ccc(OC(F)(F)F)cc2)CC1,Percent Effect,"30 µM, 30.03 µM",31.07%
CN(CCc1cccc2ccccc12)Cc1nc(N)nc(N(C)C)n1,Percent Effect,"30.3 µM, […]",94.18%
CN(Cc1nc(N)nc(N(C)C)n1)Cc1cccc2ccccc12,Percent Effect,"30.3 µM, […]",1.643%
CN(CC(=O)Nc1cccc(F)c1)Cc1nc(N)nc(N(C)C)n1,Percent Effect,"30.3 µM, […]",21.77%
Cc1ccc(CN2CCCC3(CCN(S(C)(=O)=O)C3)C2)o1.O=C(O)C(F)(F)F (stereo not drawn),Percent Effect,"30 µM, 30.03 µM",4.141%
COCc1cc(NCCCSc2nnc(C)s2)ncn1,Percent Effect,"30.3 µM, […]",26.84%
Cc1nnc(SCCCNc2cc(C3CC3)ncn2)s1,Percent Effect,"30.3 µM, […]",31.22%
COc1cc(NCCCSc2nnc(C)s2)ncn1,Percent Effect,"30.3 µM, […]",57.45%
Cc1nnc2n1CCN(C(=O)COCCOc1ccccc1)C2,Percent Effect,"30 µM, 30.03 µM",16.55%
Cc1cc(CN2CCCC(C)(CO)C2)ccc1F (stereo not drawn),Percent Effect,"30 µM, 30.03 µM",31.69%
Cc1nc(C)n(CC2CN(Cc3noc(C4CC4)n3)CCO2)n1 (stereo not drawn),Percent Effect,"30.3 µM, […]",-6.202%
Cc1cnc(CCNC(=O)C2CCN(S(=O)(=O)c3ccc(F)cc3)C2)s1 (stereo not drawn),Percent Effect,"30.3 µM, […]",33.75%
COCCN1CCC(CN(CC2CCCO2)C(=O)Cc2cccs2)CC1 (stereo not drawn),Percent Effect,"30.3 µM, […]",8.21%
COCCN1CCC(CN(CC2CCCO2)C(=O)Cn2cccn2)CC1 (stereo not drawn),Percent Effect,"30.3 µM, […]",58.18%
COCCN1CCC(CN(CC2CCCO2)C(=O)COC)CC1 (stereo not drawn),Percent Effect,"30 µM, 30.03 µM",-10.91%
Cc1nc(NC(=O)N2CCCC(C(C)(C)O)C2)nn1C (stereo not drawn),Percent Effect,"30.3 µM, […]",-6.912%
Cc1cnccc1N1CCN(C(=O)C2CC3(CCNCC3)CN2)CC1 (stereo not drawn),Percent Effect,"30.3 µM, […]",-56.52%
Cc1cccc(N2CCN(C(=O)C3CC4(CCNCC4)CN3)CC2)n1 (stereo not drawn),Percent Effect,"30.3 µM, […]",82.82%
O=C(C1CC2(CCNCC2)CN1)N1CCN(c2ccccc2)CC1 (stereo not drawn),Percent Effect,"30.3 µM, […]",-6.874%

# — ChEMBL document CHEMBL3988442, “University of Dundee, Small-Polar-MMV Screening Library” (2021)
